Measured values as given in PubChem BioAssay (Tox21).
Records with an inconclusive call do not appear. The source made the active and inactive calls. Unless noted, calls follow the shape of the dose curve; as a rule, active = well fitted curve in the direction sought with a large enough effect in the repeat runs; inconclusive = weak or mixed curves; inactive = no such curve, though single readings can be large; an effect the other way counts as inactive or inconclusive.

Legend:
[1] = qHTS RealTime-Glo MT Cell Viability Assay in HEK293 cells - 8 hour (AID 1224887); also: top concentration of the series differs between compounds; nearly all actives have a fitted effect of over 50% in size
How it was run: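 Luminescence readout at each listed time point; HEK293, 600 cells/well, RealTime-Glo MT reagent added with cells; compounds pinned (23 nL in DMSO) after 5 h at 37 C; continuous culture at 37 C.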

[2] = A CellTox Green Cytotoxicity Assay to monitor cytotoxicity in HEK293 cells - 16 hour (AID 1224888); also: nearly all actives have a fitted effect of over 35% in size
How it was run: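 Read-out: fluorescence of a cell-impermeant cyanine dye staining DNA of dead cells, proportional to cytotoxicity. HEK293, 600 cells/well with reagent, compound (23 nL DMSO) added after 5 h; reads at 0, 8, 16, 24, 32, 40 h.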

[3] = qHTS RealTime-Glo MT Cell Viability Assay in HepG2 cells - 0 hour (AID 1224889); also: nearly all actives have a fitted effect of over 50% in size
How it was run: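 HepG2 cells were seeded at 600 cells/well together with NanoLuc luciferase and a cell-permeant prosubstrate, preincubated 5 h at 37 C/5% CO2, then pin-dosed with compounds in DMSO. Nonlytic luminescence from viable cells was read at each time point.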

[4] = A CellTox Green Cytotoxicity Assay to monitor cytotoxicity in HepG2 cells - 8 hour (AID 1224890); also: nearly all actives have a fitted effect of over 45% in size
How it was run: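 HepG2, 600 cells/well premixed w/ CellTox Green; 5 h settle, 37 C/5% CO2; pintool cpd add (DMSO); 37 C, 40 h; fluorescence read at 0, 8, 16, 24, 32, 40 h.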

[5] = qHTS assay to identify small molecule antagonists of the estrogen receptor alpha (ER-alpha) signaling pathway using the BG1 cell line in the presence of 0.1 nM 17-beta-estradiol - cell viability counter screen (AID 1259241); also: nearly all actives have a fitted effect of over 40% in size
How it was run: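 In this screen, hormone-deprived VM7Luc4E2 cells were seeded at 4,000 per well, dosed with compound and 0.1 nM estradiol final, and incubated 22 hr at 37C and 5% CO2; fluorogenic live-cell protease signal reported viability.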

[6] = qHTS assay to identify small molecule antagonists of the androgen receptor (AR) signaling pathway using the MDA cell line in the presence of 0.5 nM R1881 - cell viability counter screen (AID 1259242); also: nearly all actives have a fitted effect of over 45% in size
How it was run: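 Live-cell protease fluorescence, CellTiter-Fluor, 30 min at 37C. Cells: MDA-kb2, 3,000/well, preincubated 5 hr. Compounds plus 0.5 nM R1881 final, 16 hr, 37C, 0% CO2.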

[7] = biological target: Estrogen receptor (Homo sapiens) (UniProt P03372); test: qHTS assay to identify small molecule antagonists of the estrogen receptor alpha (ER-alpha) signaling pathway using the BG1 cell line in the presence of 0.1 nM 17-beta-estradiol (AID 1259244); also: nearly all actives have a fitted effect of over 50% in size
Sequence of Estrogen receptor (Homo sapiens) (P03372 whole entry, looked up): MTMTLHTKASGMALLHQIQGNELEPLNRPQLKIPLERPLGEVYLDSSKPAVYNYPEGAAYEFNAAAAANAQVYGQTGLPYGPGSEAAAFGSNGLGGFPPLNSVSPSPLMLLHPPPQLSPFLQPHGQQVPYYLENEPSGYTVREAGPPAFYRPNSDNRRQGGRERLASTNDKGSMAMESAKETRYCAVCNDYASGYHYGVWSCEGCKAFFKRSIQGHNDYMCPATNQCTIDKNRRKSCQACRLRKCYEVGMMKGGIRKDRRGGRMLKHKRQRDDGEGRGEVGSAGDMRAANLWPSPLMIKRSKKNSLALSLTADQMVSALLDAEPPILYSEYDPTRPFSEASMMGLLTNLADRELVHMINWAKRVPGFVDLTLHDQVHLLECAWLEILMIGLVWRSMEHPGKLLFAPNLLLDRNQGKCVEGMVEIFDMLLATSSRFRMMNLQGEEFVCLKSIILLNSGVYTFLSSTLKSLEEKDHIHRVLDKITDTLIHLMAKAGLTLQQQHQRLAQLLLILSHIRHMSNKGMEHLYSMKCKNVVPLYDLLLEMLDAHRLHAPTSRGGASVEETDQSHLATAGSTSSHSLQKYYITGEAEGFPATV
How it was run: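 Luminescence after ONE-Glo (30 min, room temperature) measured ERE-luciferase activity in VM7Luc4E2 cells treated 22 h with compound and 0.1 nM final 17beta-estradiol as stimulator.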

[8] = qHTS assay to identify small molecule HDAC inhibitors - cell viability counter screen (AID 1259365); also: series mostly up to about 92 µM; nearly all actives have a fitted effect of over 50% in size
How it was run: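 Measured quantity is CellTiter-Glo luminescence from wild-type HCT-116 cells after compound incubation of 2hr at 37C, 5% CO2; reagent developed 30min at room temperature.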

[9] = qHTS assay to identify small molecule agonists of the sonic hedgehog signaling (Shh) pathway - cell viability counter screen (AID 1259366); also: nearly all actives have a fitted effect of over 50% in size
How it was run: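 In quantitative high-throughput format, 3T3 Gli1-Luc cells were exposed to compounds for 24hr and multiplexed for viability using CellTiter-Fluor, incubated 1hr at 37C before the fluorescence read.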

[10] = qHTS assay to identify small molecule antagonists of the sonic hedgehog signaling (Shh) pathway - cell viability counter screen (AID 1259367); also: nearly all actives have a fitted effect of over 55% in size
How it was run: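 Cytotoxicity was assessed in parallel with Shh reporter activity by measuring live-cell protease fluorescence (CellTiter-Fluor) in NIH/3T3 cells stably carrying Gli1-Luc, treated with compound under conditioned medium stimulation for 23 hr plus 1 hr reagent incubation.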

[11] = qHTS assay to identify small molecule agonists of the sonic hedgehog signaling (Shh) pathway (AID 1259368; calls by dose curve;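 also: NIH/3T3-derived 3T3Gli1-Luc cells carrying a stable Gli1-driven firefly luciferase reporter; series mostly up to about 92 µM; nearly all actives have a fitted effect of over 15% in size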)
How it was run: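 Read-out: firefly luciferase luminescence from a Gli1 response element reporter stably integrated in NIH/3T3-derived 3T3Gli1-Luc cells, measured 30 min at room temperature after reagent addition. Compound exposure lasted 24 hr at 37 C, 5% CO2.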

[12] = qHTS assay to identify small molecule antagonists of the sonic hedgehog signaling (Shh) pathway (AID 1259369; calls by dose curve; also: nearly all actives have a fitted effect of over 45% in size)
How it was run: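 Luminescence readout: firefly Luc under Gli1 response element in 3T3Gli1-Luc cells (NIH/3T3 clone). Antagonist mode, stimulation by conditioned medium; compound exposure 24hr at 37 C, 5% CO2.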

[13] = biological target: Estrogen receptor beta (Homo sapiens) (UniProt Q92731); test: qHTS assay to identify small molecule agonists of the estrogen receptor beta (ER-beta) signaling pathway (AID 1259377; active = well fitted activation curve with a large enough effect in the signal ratio in the repeat runs, not every such curve was filed as active; the % refers to the signal ratio)
Sequence of Estrogen receptor beta (Homo sapiens) (Q92731 whole entry, looked up): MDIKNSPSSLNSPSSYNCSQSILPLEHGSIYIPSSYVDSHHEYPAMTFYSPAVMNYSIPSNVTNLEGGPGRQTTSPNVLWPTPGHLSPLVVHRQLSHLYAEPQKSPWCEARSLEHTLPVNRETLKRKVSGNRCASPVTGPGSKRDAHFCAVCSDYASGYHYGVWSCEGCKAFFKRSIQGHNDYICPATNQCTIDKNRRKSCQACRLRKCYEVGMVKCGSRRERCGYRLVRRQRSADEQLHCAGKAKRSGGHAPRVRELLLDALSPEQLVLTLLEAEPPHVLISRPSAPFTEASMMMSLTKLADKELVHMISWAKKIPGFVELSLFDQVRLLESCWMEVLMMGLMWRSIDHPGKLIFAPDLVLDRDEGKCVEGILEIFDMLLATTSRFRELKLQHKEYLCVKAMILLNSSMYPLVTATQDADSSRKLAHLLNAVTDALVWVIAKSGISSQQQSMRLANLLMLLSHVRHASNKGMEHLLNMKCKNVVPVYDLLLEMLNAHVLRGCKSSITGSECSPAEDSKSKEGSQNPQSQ
How it was run: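 Reporter cells (HEK293T, ER-beta-UAS-bla) receive compounds or DMSO after a 6 hr pre-incubation. They then incubate 16 hr at 37C/5% CO2, and fluorescence from LiveBLAzer B/G substrate is measured after 2 hours at room temperature.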

[14] = biological target: Estrogen receptor beta (Homo sapiens) (UniProt Q92731); test: qHTS assay to identify small molecule antagonists of the estrogen receptor beta (ER-beta) signaling pathway (AID 1259378; active = well fitted inhibition curve with a large enough effect in the signal ratio in the repeat runs, not every such curve was filed as active; the % refers to the signal ratio)
How it was run: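 ER-beta-UAS-bla HEK293T (GripTite) cells in 2% charcoal-stripped FBS medium were preincubated 6 hr at 37C, dosed with compound, then stimulated with 1 nM E2 (final) for 16 hr; beta-lactamase reporter read by B/G FRET fluorescence after 2 hr substrate loading.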

[15] = qHTS assay to identify small molecule agonists of the androgen receptor (AR) signaling pathway in the presence of an antagonist - cell viability counter screen (AID 1259379);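 also: MDA-kb2 human breast cancer cells carrying an MMTV luciferase reporter; series mostly up to about 92 µM; nearly all actives have a fitted effect of over 25% in size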
How it was run: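 Viability counter screen: CellTiter-Fluor fluorescence, measured in the same wells as the luciferase read-out. MDA-kb2 cells, 3,000/well, with nilutamide at 3.0uM final and compounds at 15 concentrations, 16 hr at 37C, 0% CO2.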

[16] = qHTS assay to identify small molecule HDAC inhibitors (AID 1259364);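 also: wild-type HCT-116 cells with endogenous class I/II HDAC activity; top concentration of the series differs between compounds; nearly all actives have a fitted effect of over 45% in size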
How it was run: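 HCT-116 (wild type), 1,500 cells/well, overnight; compound 2 hr 37C 5% CO2; HDAC-Glo I/II reagent 30 min RT; luminescence readout.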

[17] = qHTS assay to identify small molecule agonists of the estrogen receptor beta (ER-beta) signaling pathway - cell viability counter screen (AID 1259380); also: nearly all actives have a fitted effect of over 30% in size
How it was run: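 Luminescence read-out (CellTiter-Glo, 30 min, room temp) taken in the same wells as the beta-lactamase reporter assay; ER-beta-UAS-bla HEK293T cells exposed to DMSO-dissolved compounds for 16 hr at 37C in 2% charcoal-stripped FBS medium.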

[18] = qHTS assay to identify small molecule phospholipidosis (PLD) inducers (AID 1259344; active = well fitted curve in the direction sought with a large enough effect; an effect the other way counts as inactive or inconclusive)
How it was run: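 Cells (HepG2, 900 per well) attach for 4 h, receive LipidTOX Red and compound together, incubate 24 h at 37 C, are fixed 30 min with paraformaldehyde/Hoechst, then imaged at one site per well.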
% is scaled to controls: 0 for no effect and ±100 for the full control effect.

CCC/C=C(\C=O)CC
inactive: Potency [1] | Potency [2] | Potency [3] | Potency [4] | outcome [5] | outcome [6] | outcome [7] | outcome [8] | outcome [9] | outcome [10] | outcome [11] | Potency [12] | Potency [13] | Potency [14] | outcome [15]

C=C(C)C1CC=C(C)C(=O)C1 (centres undefined)
inactive: Potency [1] | Potency [2] | Potency [3] | Potency [4] | outcome [5] | outcome [6] | Potency [16] | outcome [8] | outcome [9] | outcome [10] | outcome [11] | Potency [12] | Potency [13] | Potency [14] | outcome [15]

CCC(C)C(C)=O (centres undefined)
inactive: Potency [1] | Potency [2] | Potency [3] | Potency [4] | outcome [5] | outcome [6] | outcome [7] | outcome [8] | outcome [9] | outcome [10] | outcome [11] | Potency [12] | Potency [13] | Potency [14] | outcome [15] | outcome [17]

COC(=O)CCCCC(=O)O
inactive: Potency [1] | Potency [2] | Potency [3] | Potency [4] | outcome [5] | outcome [6] | outcome [7] | Potency [16] | outcome [8] | outcome [9] | outcome [10] | outcome [11] | Potency [12] | outcome [15] | outcome [17]

OC[C@@H](O)C(O)[C@@H](O)CO (some centres undefined)
inactive: Potency [1] | Potency [2] | Potency [3] | Potency [4] | outcome [5] | outcome [6] | Potency [16] | outcome [8] | outcome [9] | outcome [10] | outcome [11] | Potency [12] | outcome [15] | outcome [17]

Cc1c(N)cccc1Cl
inactive: Potency [1] | Potency [2] | Potency [3] | Potency [4] | outcome [5] | outcome [6] | outcome [7] | Potency [16] | outcome [8] | outcome [9] | outcome [10] | outcome [11] | Potency [13] | Potency [14] | outcome [15] | outcome [17]

CCOC(=O)CC1(C)OCC(C)O1 (centres undefined)
inactive: Potency [1] | Potency [2] | Potency [3] | Potency [4] | outcome [5] | outcome [6] | outcome [7] | Potency [16] | outcome [8] | outcome [9] | outcome [10] | outcome [11] | Potency [12] | Potency [13] | Potency [14] | outcome [15] | outcome [17]

NCc1ccc(S(N)(=O)=O)cc1
inactive: Potency [1] | Potency [2] | Potency [3] | Potency [4] | outcome [5] | outcome [6] | outcome [18] | Potency [16] | outcome [8] | outcome [9] | outcome [10] | outcome [11] | Potency [12] | Potency [13] | Potency [14] | outcome [15] | outcome [17]

O=S(=O)(O)c1ccc2c(N=Nc3ccc(S(=O)(=O)O)c4ccccc34)c(O)c(S(=O)(=O)O)cc2c1
inactive: activity change, negative = cytotoxicity [1] 2.74% [at 6.97 µM] | activity change [2] 8.43% [at 6.97 µM, active compounds read high] | activity change, negative = cytotoxicity [3] 7.14% [at 6.97 µM] | cytotoxicity increase [4] -1.78% [at 6.97 µM] | activity change, negative = cytotoxicity [5] -26.3% [at 8.39 µM] | viability change, negative = cytotoxic [6] -14.9% [at 8.39 µM] | outcome [18] | activity change, negative = inhibition [16] 1.26% [at 8.39 µM] | activity change, negative = cytotoxicity [8] -10.4% [at 8.39 µM] | viability change, negative = cytotoxic [9] -12.8% [at 8.39 µM] | viability change, negative = cytotoxic [10] -12.4% [at 8.39 µM] | activity change [11] -2.14% [at 8.39 µM] | activity change, negative = inhibition [12] 39.1% [at 8.39 µM] | activity change, negative = cytotoxicity [15] -15.5% [at 8.39 µM]

Cc1cccc(Cl)c1
inactive: Potency [1] | Potency [2] | Potency [3] | Potency [4] | outcome [5] | outcome [6] | Potency [16] | outcome [8] | outcome [9] | outcome [10] | outcome [11] | Potency [12] | Potency [13] | Potency [14] | outcome [15] | outcome [17]

N#Cc1ccccc1O
inactive: Potency [1] | Potency [2] | Potency [3] | Potency [4] | outcome [5] | outcome [6] | outcome [7] | Potency [16] | outcome [8] | outcome [9] | outcome [10] | outcome [11] | Potency [12] | outcome [15] | outcome [17]

OCC1(CO)COCOC1
inactive: Potency [1] | Potency [2] | Potency [3] | Potency [4] | outcome [5] | outcome [6] | Potency [16] | outcome [8] | outcome [9] | outcome [10] | outcome [11] | Potency [12] | Potency [13] | Potency [14] | outcome [15] | outcome [17]

C=C(C)[C@@H]1CC=C(C)CC1
inactive: Potency [1] | Potency [2] | Potency [3] | Potency [4] | outcome [5] | outcome [6] | outcome [7] | outcome [8] | outcome [9] | outcome [10] | outcome [11] | Potency [12] | outcome [15] | outcome [17]

CC1CC(=O)CC(C)(C)C1 (centres undefined)
inactive: Potency [1] | Potency [2] | Potency [3] | Potency [4] | outcome [5] | outcome [6] | outcome [7] | Potency [16] | outcome [8] | outcome [9] | outcome [10] | outcome [11] | Potency [12] | outcome [15]

CNCCS(=O)(=O)O
inactive: Potency [1] | Potency [2] | Potency [3] | Potency [4] | outcome [5] | outcome [6] | Potency [16] | outcome [8] | outcome [9] | outcome [10] | outcome [11] | Potency [12] | Potency [14] | outcome [15] | outcome [17]

CC(C)=CCC[C@@](C)(O)[C@H]1CC=C(C)CC1
inactive: Potency [1] | Potency [2] | Potency [3] | Potency [4] | outcome [5] | outcome [6] | outcome [18] | Potency [16] | outcome [8] | outcome [9] | outcome [10] | outcome [11] | Potency [12] | Potency [14] | outcome [15]
